Reference: PubChem BioAssay (NCATS)
Results filed as inconclusive are left out. Calls of active or inactive are those of the source. Unless noted, how the calls were made is not given here.

What was measured:
[1] = qHTS profiling of the MIPE4 collection as inhibitors of Plasmodium falciparum (3D7) proliferation (AID 743344);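 further: scaled between DMSO vehicle wells and 0.29 µM artemisinin as full inhibition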; conditions: P. falciparum 3D7 in erythrocytes, SYBR Green DNA fluorescence, 72 h; at 28.5 µM unless noted
In short: (§1)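 Erythrocytes infected with P. falciparum (0.3% parasitemia, 2.5% hematocrit) incubated with compounds 72 h at 37 C, 5% CO2. Lysis with saponin/Triton buffer containing SYBR Green I, overnight at room temperature in the dark; DNA fluorescence (485/535 nm) normalised to 0.29 uM artemisinin and DMSO.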

[2] = qHTS profiling of the MIPE4 collection as inhibitors of Plasmodium falciparum (DD2) proliferation (AID 743345); conditions: P. falciparum Dd2 in erythrocytes, SYBR Green DNA, 72 h; at 28.5 µM unless noted
In short: as §1

[3] = qHTS profiling of the MIPE4 collection as inhibitors of Plasmodium falciparum (DD2) proliferation (Rep 2) (AID 743346); conditions: P. falciparum Dd2 in erythrocytes, SYBR Green DNA, 72 h; at 28.5 µM unless noted
In short: as §1

[4] = High-throughput drug toxicity screening in the BPDCN cell line Gen2.2 (AID 1224824); conditions: Gen2.2 BPDCN cells; at 45.8 µM (top of the series) unless noted;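 further: cells exposed to compounds for 48 h before reading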
In short: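 Gen2.2 cells, 500 per well in phenol red-free RPMI with 10% FBS, exposed to compounds 48 h at 37 C, 5% CO2; viability by CellTiter-Glo luminescence. Percent activity scaled to DMSO (100%) and 9.2 uM bortezomib final (0%).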

[5] = High-throughput drug toxicity screening in the BPDCN cell line Cal-1 (AID 1224825); conditions: Cal-1 BPDCN cell viability, qHTS; at 45.8 µM (top of the series) unless noted
In short: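 Exponentially growing Cal-1 cells, 500 per well in phenol red-free RPMI with 10% FBS, were exposed to compounds for 48 h at 37 °C, 5% CO2. Viability was read by CellTiter-Glo luminescence and normalised to DMSO (100%) and 9.2 uM bortezomib (0%).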

[6] = qHTS assay for measurement of the activity of small molecule inhibitors on Zika virus induced Caspase-3 activity in human iPSC derived neural progenitor cells (hNPCs) (AID 1224857; active means well fitted curve in the direction sought with a large enough effect; an effect the other way counts as inactive or inconclusive; further: nearly all actives have a fitted effect of over 65% in size; further: potency means the concentration at half of the fitted maximal effect)
In short: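 Human iPSC-derived neural progenitor cells pretreated 1 hr with compounds, then infected with Zika virus (2 FFU/cell) for 6 hours at 37 C. Caspase-3/7 measured by Caspase-Glo luminescence; % inhibition calculated from induction scaled to uninfected (0%) and infected (100%) wells.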

[7] = qHTS assay for measurement of the activity of small molecule inhibitors on Zika virus induced Caspase-3 activity in human astrocytoma cells (AID 1224859; active means well fitted curve in the direction sought with a large enough effect; an effect the other way counts as inactive or inconclusive; further: potency means the concentration at half of the fitted maximal effect)
In short: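 SNB-19 astrocytoma cells, 250/well, pretreated 1 h with compounds, then Zika virus at 2 FFU/cell for 6 h at 37 C; Caspase-Glo 3/7 luminescence after 30 min; percent inhibition normalised to uninfected and infected controls.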

[8] = qHTS Assay for Identifying Gametocytocidal Compounds (AID 743244; active means well fitted curve in the direction sought with a large enough effect; an effect the other way counts as inactive or inconclusive;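 further: on the % scale 0 is the no-effect control and ±100 the full control effect; actives lower the fluorescent signal which means gametocytes are killed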); conditions: P. falciparum 3D7 stage III-V gametocytes, alamarBlue, 72 h; max response: stronger effect = lower value
In short: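 Stage III-V P. falciparum 3D7 gametocytes, 20,000 per well, were exposed to compounds for 72 h at 37C, 5% CO2. AlamarBlue was then added for 24 h and viability was read as fluorescence at Ex 525/Em 598 nm.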

[9] = qHTS profiling of the MIPE4 collection as inhibitors of Plasmodium falciparum (HB3) proliferation (AID 743347);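 further: plate controls were DMSO vehicle wells for no effect and artemisinin wells for full effect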; conditions: P. falciparum HB3 in erythrocytes, SYBR Green DNA, 72 h; at 28.5 µM unless noted
In short: as §1

[10] = qHTS profiling for inhibitors of Plasmodium falciparum (3D7) proliferation (AID 743322);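 further: infected erythrocytes exposed to compound for 72 h before lysis; 100% = DMSO vehicle wells and 0% = 0.29 µM artemisinin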; conditions: P. falciparum 3D7 proliferation; at 28.7 µM (top of the series) unless noted
In short: as §1

[11] = qHTS profiling for inhibitors of Plasmodium falciparum (DD2) proliferation (AID 743323); conditions: lower = more inhibition; at 28.7 µM (top of the series) unless noted
In short: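 Parasite proliferation measured via DNA-dye fluorescence, as uninfected erythrocytes lack DNA. Cultures at 0.3% parasitemia and 2.5% hematocrit incubated 72 h with compound; signal scaled between vehicle and 0.29 uM artemisinin wells.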

[12] = qHTS profiling for inhibitors of Plasmodium falciparum (HB3) proliferation (AID 743324; active means well fitted curve in the direction sought with a large enough effect; an effect the other way counts as inactive or inconclusive;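 further: 100% = DMSO vehicle wells and 0% = artemisinin-treated control wells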); conditions: Plasmodium falciparum HB3 blood-stage proliferation; at 28.7 µM (top of the series) unless noted
In short: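 P. falciparum HB3 grown in erythrocytes (0.3% parasitemia, 2.5% hematocrit final) with compound for 72 h at 37 C, 5% CO2. Parasite DNA detected by SYBR Green after saponin/triton lysis overnight; normalized to 0.29 uM artemisinin and DMSO.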

| SMILES | parasite growth, % of DMSO control [1] | parasite growth remaining, % of DMSO control (lower = more inhibition) [2] | parasite growth, % of control (lower = inhibition) [3] | cell viability, % of control (lower = more cytotoxic) [4] | viability (% of control) [5] | Potency [6] | Potency [7] | max response [8] | growth, % of control [9] | remaining parasite growth % (stronger effect = lower value) [10] | activity, percent of control [11] | remaining proliferation (% of control), lower = more inhibition [12] |
| --- | --- | --- | --- | --- | --- | --- | --- | --- | --- | --- | --- | --- |
| Nc1ccn([C@@H]2O[C@H](CO)[C@@H](O)[C@H]2O)c(=O)n1 | 89.8% | 97.8% | 117% | 86.2% | 11.3% | inactive | inactive |  |  |  |  |  |
| O=C(O)c1nc(=O)[nH]c(=O)[nH]1 | 88.8% [at 9.64 µM] | 106% [at 9.64 µM] | 93.6% [at 9.64 µM] | 161% [at 23.2 µM] | 99.2% [at 23.2 µM] | inactive | inactive | 15.4% (inactive) | 89.9% [at 9.64 µM] |  |  |  |
| CN[C@@H]1[C@@H](O)[C@@H](O[C@@H]2[C@@H](O)[C@H](O[C@H]3O[C@H](CN)[C@@H](O)[C@H](O)[C@@H]3O)[C@@H](N)C[C@@H]2NC(=O)[C@@H](O)CN)OC[C@]1(C)O | 94% | 99.3% | 90.7% | 111% | 100% | inactive | inactive |  |  |  |  |  |
| CC(C)CN(C[C@@H](O)[C@H](Cc1ccccc1)NC(=O)O[C@H]1CO[C@H]2OCC[C@H]21)S(=O)(=O)c1ccc(N)cc1 | 42.7% | 19.4% | 101% | 118% | 117% | inactive | inactive | -5.35% (inactive) | 8.15% |  |  |  |
| NC[C@H]1O[C@H](O[C@@H]2[C@@H](O)[C@@H](O[C@H]3O[C@H](CO)[C@@H](O)[C@H](N)[C@@H]3O)[C@H](N)C[C@@H]2N)[C@H](O)[C@@H](O)[C@H]1O | 96.1% | 100% | 80.6% | 161% | 98.4% | inactive | inactive |  |  |  |  |  |
| COc1ccc(C=CC(=O)Nc2ccccc2C(=O)O)cc1OC | 24.6% | 90.5% | 48.9% | 188% | 104% | 2.64 µM (active) | 2.64 µM (active) |  |  |  |  |  |
| Cc1nn(Cc2ccccc2Cl)c(C)c1CN(C)CC(O)COc1ccc(Cl)cc1 (stereo not given) | 9.8% | 18.8% | 16.7% | 18% | 53.4% | inactive | inactive |  | 7.87% | 29.8% | 18.1% | 8.74% |
| CC[C@H](C)C(=O)O[C@H]1C[C@H](O)C=C2C=C[C@H](C)[C@H](CC[C@@H](O)C[C@@H](O)CC(=O)O)[C@H]21 | 96% | 105% | 162% | 113% | 113% | inactive | inactive | -1.33% (inactive) | 101% |  |  |  |
| COc1ccnc(CS(=O)c2nc3ccc(OC(F)F)cc3[nH]2)c1OC (stereo not given) | 58.5% | 95.8% | 99% | 282% | 108% | inactive | inactive | 7.9% (inactive) | 91% |  |  |  |
| CN(C)CC[C@H](CSc1ccccc1)Nc1ccc(S(=O)(=O)NC(=O)c2ccc(N3CCN(Cc4ccccc4-c4ccc(Cl)cc4)CC3)cc2)cc1[N+](=O)[O-] | 34% |  | 31.1% | 8.88% | 4.81% | inactive | inactive |  | 4.32% | 11.6% | 9.74% | 41.4% |
